The whole screen tested about 360,000 compounds, of which about 2,000 (0.56%) were called active. Only a selection was taken, and actives are over-represented in it overall. Unmarked numbers belong to inactive results.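 The calls were made as follows: active = activation above the average of all compounds screened plus 3 SD, cutoff fixed separately per campaign (cut at about 7.5% in these data); inactive = the rest.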
experiment: FXN promoter activators, primary screen, cell-based, luciferase luminescence, HEK293 lucGAA850 (AID 540364); details: HEK293 lucGAA850 FXN promoter luciferase reporter, 24 h; at 6 µM; active compounds read high; percent of 10 µM SAHA response;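 also: 0% = DMSO wells and 100% = 10 µM SAHA wells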

Structure (SMILES)	activation
COc1ccc(S(=O)(=O)NCCCCOc2ccc(Cl)cc2)cc1	1.56%
CCOC(=O)c1nn(-c2cccc(C)c2)cc1C(=O)c1ccccc1	6.71%
CCc1noc(C)c1C(=O)N1CCN(S(=O)(=O)c2cccc(C(F)(F)F)c2)CC1	-0.49%
CCCn1c(=NC(C)=O)c(C(=O)OCC)cc2c(=O)n3ccccc3nc21	5.78%
COc1cccc(N(C(=O)c2ccn[nH]2)C2(C(=O)Nc3c(C)cccc3C)CCCCC2)c1	-6.45%
CC(C)(C)NC(=O)NCc1ccco1	0.33%
O=C(NC1CCCCCCC1)c1cccs1	1.55%
CCCCc1nc2c(=O)[nH]c3ccccc3c2o1	3.48%
COc1ccc(-c2csc(Cc3nc(O)cs3)n2)cc1	21.7% (active)
C=CCn1c(SCc2ccccc2)nc2c1c(=O)[nH]c(=O)n2C	4.04%
O=C1[C@H]2[C@@H](c3ccc(C(F)(F)F)cc3)N[C@]3(CCCN(Cc4ccc(Br)cc4)C3=O)[C@H]2C(=O)N1Cc1ccccc1	-7.76%
COc1ccc(-c2cc(NC(C)=O)c3ncc(-c4cc(OC)c(OC)c(OC)c4)n3c2)cn1	-2.13%
Cc1ccc(OCc2nc(C#N)c(N3CCCC3)o2)cc1	1.46%
C[C@H](CO)N1C[C@H](C)[C@@H](CN(C)C(=O)c2cccc(F)c2)Oc2cc(-c3cncnc3)ccc2S1(=O)=O	0.78%
Fc1c(F)c(C(F)(F)F)c(F)c(F)c1N1CCN(c2ccc3nnc(C(F)(F)F)n3n2)CC1	-0.98%
CCCNC(=O)c1cc(C2CCCCN2S(=O)(=O)c2ccc(C#N)cc2)on1 (centres undefined)	1.65%
COc1ccc(NC(=O)CSc2ccc(-c3ccco3)nn2)c(OC)c1	0.41%
Cc1cccc([C@@H]2[C@@H]3C(=O)N(Cc4ccccc4)C(=O)[C@@H]3[C@]3(Cc4ccc(Cl)cc4)C(=O)N(c4cccc(Cl)c4)C(=O)N23)c1	0.5%
Cc1noc(C)c1-c1ccc2ncnc(NC(C)c3ccco3)c2c1 (centres undefined)	10.2% (active)
CC1(Cc2ccccc2C#N)C(=O)Nc2ccc(-c3ccc4[nH]ccc4c3)cc21 (centres undefined)	-5.44%
CCCCc1ccc(S(=O)(=O)NC(=O)C2(C)CCN2C(=O)c2c(C)noc2C)cc1 (centres undefined)	1.5%
O=C(CN(c1cc(C(F)(F)F)ccc1Cl)S(=O)(=O)c1ccccc1)NCc1cccnc1	8.32% (active)
CCOC(=O)C1Sc2[nH]c(=O)sc2C(c2ccc(Cl)cc2)C1C(=O)OCC (centres undefined)	-10.5%

Structure (SMILES)	activation
Cc1ccc(Sc2cc(C(=O)c3ccccc3C(=O)O)ccc2[N+](=O)[O-])cc1	0.3%
Cc1cccn2c(=O)c3cc(C(=O)NC4CCCCC4)sc3nc12	2%
CC1CCc2c(sc3nc4n(c(=O)c23)CCS4)C1 (centres undefined)	3.94%
O=C(NCCCn1ccnc1)c1cc(Br)c(Br)s1	1.52%
O=C(NCC1(N2CCCCC2)CCCCC1)c1ccc(NS(=O)(=O)c2ccc(F)cc2)cc1	2.54%
O=C(Nc1nnc(S(=O)(=O)N2CCOCC2)s1)c1cccc(Br)c1	3.61%
Cc1cccc(C(=O)Nc2nnc(S(=O)(=O)N3CCCCCC3)s2)c1	-0.31%
Cc1ccc(NC(=O)COc2ccc(/C=C3/NC(=O)NC3=O)cc2)cc1	-1.99%
O=C(COc1ccc(Cl)cc1Cl)NCCCNC(=O)c1cnccn1	7.84% (active)
CCCNC(=O)c1c(Cl)cnn1-c1ccc(C)cc1	7.7% (active)
Cc1ccc(OCC(=O)Nc2ccc(-c3nnc(-c4ccco4)o3)cc2)cc1	9.76% (active)
Cc1ccc(C2C(C#N)C(C#N)N3CCCN23)cc1 (centres undefined)	3.84%
COc1cc(/C=C/C(=O)Nc2ccc(OC)c(S(=O)(=O)N3CCOCC3)c2)ccc1OCC#N	-0.85%
CCC1CO/C(=C(\C(=C(Cl)Cl)N2CCOCC2)[N+](=O)[O-])N1 (centres undefined)	1.9%
COc1ccc(OC)c(NC(=O)CSc2nc3cccnc3n2C)c1	1.38%
Nn1cnnc1N/N=C/c1cc([N+](=O)[O-])c(Cl)cc1Cl	-1.71%
O=C(CSc1cccc2cccnc12)N/N=C/c1cccnc1	15.3% (active)
CCN(CC)C(=O)CSc1nnc(CNc2ccc(F)cc2)n1Cc1ccco1	-2.98%
CCc1ccc2nc3sc(C(=O)Nc4nnc(CC)s4)c(N)c3cc2c1	3.44%
Cc1ccc(S(=O)(=O)N(CCc2ccccc2)c2ccc3c(c2)C2CC3CCN2C(=O)OCc2ccccc2)cc1 (centres undefined)	0.17%
CCCNC(=O)CCc1c(C)nc2c(c(C)nn2-c2ccc(C)cc2)c1C	0.2%
COc1ccccc1-c1cc(C(=O)N2CCCCC2)no1	3.83%
NC(c1csc(NC(=O)Nc2ccccc2Oc2ccccc2)n1)c1ccccc1Cl (centres undefined)	-1.81%

Structure (SMILES)	activation
Cc1ccc2[nH]c(=O)c(COC(=O)c3ccccn3)cc2c1	-0.35%
CCC(=O)Nc1ccc2c(c1)nc(CCN1CCN(c3ccccn3)CC1)n2C	1.46%
Cc1ccc(-c2nc3ccccc3[nH]c2=O)cc1	8.59% (active)
Cc1ccc2nsnc2c1NC(=O)c1ccccc1[N+](=O)[O-]	3.24%
COc1ccc(C2Nc3ccccc3C(=O)N2Cc2ccccc2)cc1Cn1nnc2ccccc21 (centres undefined)	-2.6%
COc1cccc(CNc2nc(NCc3cccs3)nc3ccsc23)c1	-1.3%
O=S(=O)(Nc1ccc2nc(-c3ccco3)[nH]c2c1)c1ccccc1	2.98%
Cc1cc(C)n2nc(SCC(N)=O)nc2n1	0.08%
Cc1ccc(S(=O)(=O)N(C)c2nc3ccccc3n3c(C(C)C)nnc23)cc1	5.84%
CCOc1ccc(Nc2oc(Cc3ccccc3)nc2C#N)cc1	7.76% (active)
Cc1ccccc1-n1c(C)cc(/C=N/NC(=O)c2ccc(CN3CCOCC3)cc2)c1C	0.54%
CCN(CC)CCN1C(=O)C2C(C(=O)Nc3ccc(Br)cc3)C3C=CC2(O3)C1C(=O)NC1CCCCC1 (centres undefined)	-1.41%
COc1ccc(OC)c(NC(=O)c2cnn(-c3ccccc3Cl)c2NC(=O)c2ccco2)c1	2.28%
O=S(=O)(c1ccc(F)cc1)N1CCN(C(=S)NC2CCCC2)CC1	3.66%
O=C(/C=C/Sc1ncn[nH]1)c1ccc(Cl)cc1	23.3% (active)
COc1ccccc1C1=Nc2cccc3cccc(c23)N1	11.7% (active)
CCOC(=O)C1CCN(C(=O)CN2C(=O)NC(C)(c3ccc4cc(OC)ccc4c3)C2=O)CC1 (centres undefined)	-1.63%
CCOc1ccc(N2C(=O)CC(N(CCc3ccc(OC)c(OC)c3)C(=S)Nc3ccccc3)C2=O)cc1 (centres undefined)	8.9% (active)
COc1ccc(NC(=O)CSCc2ccc([N+](=O)[O-])cc2)cc1OC	0.83%
CCOC(=O)C1=C(CC)Nc2ccccc2N=C1NC(=O)c1cccc(S(=O)(=O)N2CCCC2)c1	-2.08%
CCn1c(=O)c(=O)n(CC)c2cc(S(=O)(=O)N3CCc4ccccc43)ccc21	0.26%
CC12CCC(=O)C=C1CCC1C2C(O)CC2(C)C1CCC2(O)C(O)CO (centres undefined)	0.74%
COC(=O)[C@]1(Cc2ccccc2)N[C@H](CN(C)S(=O)(=O)c2ccc(OC(F)(F)F)cc2)[C@@H]2C(=O)N(Cc3ccccc3)C(=O)[C@@H]21	-3.69%

Structure (SMILES)	activation
N#CCSc1nc2ccc(N3CCOCC3)cc2c(=O)n1CCc1ccccc1	-2.84%
O=C(Cc1ccccc1)Nc1ccc(C(=O)Nc2ccccc2C(=O)O)cc1	-0.24%
Cc1cc(C)nc(S/C=C/C(=O)c2ccccc2)n1	14.6% (active)
Cc1ccc2c(c1)N(CC(=O)NCC1CCCO1)C(=O)CO2 (centres undefined)	0.58%
Cc1ccc(-c2c3c(=O)n(C)c(=O)n(C)c3cn2-n2cnnc2)cc1	10.3% (active)
CCOc1cc(/C=N/Nc2cc(C)nc3ccc(C)cc23)ccc1O	-0.68%
N#Cc1c(N)nc2c3c(sc(=N)c2c1N)NC(=O)CC3c1ccccc1Cl (centres undefined)	9.37% (active)
Clc1ccc(-c2nnc(-c3ccccc3)nc2N2CCSCC2)cc1	-1.26%
NC(=S)NN=C1CCCC(C(F)(F)F)C1 (centres undefined)	-0.39%
O=S(=O)(c1ccc(Sc2nnc3ccccn23)nc1)N1CCOCC1	-1.38%
Cc1ccsc1C(=O)NCCc1ccco1	2.23%
O=[N+]([O-])c1ccc(C=Nc2ccc(Cl)cc2Cl)s1	9.39% (active)
CSc1ccccc1-c1nnc(-c2ccc(Cl)cc2)o1	5.35%
Cc1nc(-c2ccc(F)cc2)c(CC(=O)Nc2cccc(S(=O)(=O)N3CCOCC3)c2)s1	-0.93%
CSCCC(NC(N)=O)C(=O)N(C)CC(=O)Nc1ccc(C)cc1 (centres undefined)	0.85%
Cc1nc(-c2ccc(F)cc2)c(CC(=O)Nc2cc(S(=O)(=O)N3CCCCC3)ccc2C)s1	18.7% (active)
CC(C)N1C(=S)SC(C)(C)C1n1oc(=O)n(-c2ccc(Cl)c(Cl)c2)c1=O (centres undefined)	-0.29%
c1c2c(cc3sc(N4CCCCC4)nc13)OCCO2	-6.92%
COc1cc2c(cc1OC)C(C(=O)Nc1cc(C)c(OC)c(C)c1)CC(=O)N2 (centres undefined)	1.49%
CC1(C(=O)N/N=C/c2cc3c(cc2Br)OCO3)CC1(Br)Br (centres undefined)	8.27% (active)
